Our source for the activity change, negative = inhibition and Potency values is PubChem BioAssay AID651791 (National Center for Advancing Translational Sciences (NCATS), 2012).

Records with an inconclusive call do not appear. Active and inactive are the calls of the source. Calls come from the whole dose curve; as a rule, active = well fitted inhibition curve with a large enough effect; inconclusive = small, poorly fitted or top-dose-only effect; inactive = no such curve, though single readings can be large or run the other way.
Potency is the fitted concentration of half-maximal effect.

The assay in a line: InCell qHTS Assay for Inhibitors of the mTORC1 Signaling Pathway in MEF (Tsc2-/-, p53-/-) Cells: Hit Validation. Note: nearly all actives have a fitted effect of over 75% in size. Particulars: phospho-rpS6 immunofluorescence, 24 h; activity change, negative = inhibition: at 38.3 µM (top of the series). An excerpt:
The mammalian target of rapamycin (mTOR) is an intracellular serine/threonine kinase Aberrant regulation of mTOR signaling plays a causative role in a number of human diseases, including cancer, benign tumors such as lymphangioleiomyomatosis (LAM) and Tuberous Sclerosis Complex (TSC), and metabolic diseases such as diabetes and obesity. This project aims to identify inhibitors of ribosomal protein S6 (rpS6) phosphorylation. The phosphorylation of rpS6 is a key event downstream of mTOR activation. The assay uses a phospho-specific antibody of phospho-rpS6 to detect inhibitors of mTOR activation. Mutations in the Tsc1 and Tsc2 genes are the underlying genetic lesions responsible for TSC, causing constitutive activation of the mTORC1 pathway and leading to profound effects on cell metabolism. Aberrant metabolism in cancer has recently received significant attention as a target to develop therapeutic agents in the treatment of cancer.1 As Tsc2-/- cells have lost the ability to respond to energy and growth factor deprivation, these cells are unable to properly down regulate cellular biosynthetic processes in response to metabolic stress, and are thus extremely sensitive to glucose deprivation-induced death.2 A central goal of this project is to explore the unique cell survival and metabolic properties of cells with Tsc1 or Tsc2 by screening for compounds that selectively target the Tsc2-/- MEFs by screening both Tsc2-/- and WT MEF cell lines. We hope to better understand these aspects of TSC physiology in order to exploit them for therapeutic benefit. NIH Molecular Libraries Probe Production Centers Network [MLPCN] NIH Chemical Genomics Center [NCGC] MLPCN Grant: NS059428 Assay Submitter (PI): Blenis, John; Harvard University
For quantitative high throughput analysis of mTORC1 signaling, we developed a cell-based assay for immuno-fluorescence based detection of rpS6 phosphorylation on the Acumen Explorer that will be used a platform for the primary small molecule screen. Mouse embryonic fibroblasts (MEFs) are cultured in 1536-well plates using DMEM + 10% FBS. Twenty-four hrs after plating, test compounds (solubilized in DMSO) are delivered and incubated with the cells for 24 hrs at 37 degree Celsius. Following the incubation, media with compound is aspirated and the cells are fixed in 4% paraformaldehyde (PFA) containing PBS + 0.2% TX-100. Next, PFA is aspirated, cells are washed two times with PBS plus 0.2% TX-100 and the cells are blocked for 1 hr at room temperature (blocking buffer: LiCOR Blocking Buffer plus 0.2% TX-100). This is followed by aspiration and staining with Alexa-488 conjugated-phospho-rpS6 Ser235/236 antibody for 2 hours at room temperature (Cell Signaling Technology # 4803, 1:50 dilution in blocking buffer). Cells are washed two times with PBS plus 0.2% TX-100, and stained with 10 uM propidium iodide (PI) for 20-25 minutes for cell number measurement (1:500 dilution of Hoescht staining is also added for IN Cell imaging). The plates are scanned on the Acumen Explorer laser scanning instrument (TTP Labtech) using the 488nm laser for simultaneous excitation of the Alexa-488 and PI. The fluorescence emission from the Alexa-488 conjugated rpS6 phospho-235/236 antibody staining is selected using a […] band pass filter. Fluorescence emission from the PI stain is selected using a 575-640 nm band pass filter. The normalized phospho-S6 staining is calculated as the ratio of the integrated Alexa 488 intensity divided by the integrated PI intensity for the single concentration rapamycin control (7.5 nM) and DMSO columns. […] Inhibition of the pathway is defined based on the normalized phospho-S6 intensity in rapamycin treated cells. […]
In general terms: In qHTS, concentration-response curves come from the screen itself.
In the case of `COc1cc(NC(=O)c2cccc3c2C(=O)N(C2CCCCC2)C3)cc(OC)c1OC`, the activity change, negative = inhibition is -100%.

In the case of `Cc1cccc(CS(=O)(=O)c2ncc(Cl)c(C(=O)Nc3nnc(C(C)C)s3)n2)c1`, the Potency is 13.1 µM (active).

Consider `COc1ccc(OCc2nc3c4c(-c5ccccc5)c(-c5ccccc5)oc4ncn3n2)cc1`, for which the activity change, negative = inhibition is -100%.

`COc1ccc(NC(=O)c2ccco2)cc1NC(=O)COc1ccccc1Cl`: the activity change, negative = inhibition is -100%.

As for `CCCCC1CCC(C(=O)N2CC(=O)Nc3ccc(Cl)cc3C2c2ccc(F)cc2)CC1` (stereo not given), the activity change, negative = inhibition was -100%.

On to `Cc1cccc(-n2ncc3c(Nc4c(C)cc(C)cc4C)ncnc32)c1`, for which the activity change, negative = inhibition is -100%.

`CCCCNC(=O)c1ccc2c(c1)N=C(CC)c1ccccc1S2`: the activity change, negative = inhibition is -16%.

Take `CCCSc1ncc(Cl)c(C(=O)Nc2ccc(S(=O)(=O)N3CCCCC3C)cc2)n1` (stereo not given): the activity change, negative = inhibition was -100%.

Regarding `CCCCOCc1cc(CN2CCN(c3cccc(Cl)c3)CC2)c(O)c2ncccc12`, the activity change, negative = inhibition was -100%.

For `CS(=O)(=O)c1ncc(Cl)c(C(=O)N(Cc2ccc(Cl)cc2)Cc2ccco2)n1`, the Potency was 3.29 µM (active).

On to `CCOc1ccc(-c2cnc(NCc3ccc(C(F)(F)F)cc3)n2C)cc1`, for which the activity change, negative = inhibition is -100%.

In the case of `COc1ccc(OCC(=O)NCc2ccc3c(c2)CCN3C(=O)c2ccccc2)cc1`, the activity change, negative = inhibition is -100%.

Take `Cc1ccc(S(=O)(=O)c2nc(-c3ccco3)oc2SC(C)c2ccccc2)cc1` (stereo not given): the activity change, negative = inhibition is -100%.

Take `Cc1nn(CC(=O)NCc2ccccc2Cl)c(=O)c2cccn12`: the activity change, negative = inhibition was -100%.

In the case of `COc1ccc(CNC(=O)C2CCN(c3nc4ccc(C)cc4[nH]3)CC2)cc1`, the activity change, negative = inhibition is -100%.

Take `CCS(=O)(=O)c1ccccc1C(=O)N(Cc1cccnc1)c1nc2cc(C)c(C)cc2s1`: the activity change, negative = inhibition was -100%.

Regarding `COc1ccc(CCNC(=O)C(C)n2nc(C)c3sc4ccccc4c3c2=O)c(OC)c1` (stereo not given), the activity change, negative = inhibition was -100%.

On to `O=C(Nc1ccc(Cl)c(C(F)(F)F)c1)c1ccc2c(c1)CCN2S(=O)(=O)c1ccccc1`, for which the activity change, negative = inhibition was -100%.

On to `Cc1ccc2sc(N(CCCN(C)C)C(=O)c3ccco3)nc2c1C`, for which the activity change, negative = inhibition was -25.4%.

Regarding `Cc1cccc(C)c1Nc1sc(C(=O)c2ccccc2)c(N)c1S(=O)(=O)c1ccccc1`, the activity change, negative = inhibition was -100%.

Regarding `O=C(CCCn1c(=O)c2ccccc2n(Cc2cccc(Cl)c2)c1=O)NCCc1ccc(Cl)cc1`, the activity change, negative = inhibition was -100%.

`COc1ccc(Nc2cc(C)nc(-n3nc(C)cc3C)n2)cc1Cl`: the activity change, negative = inhibition was -100%.

`Cc1cccc(N2CCN(c3ncnc4c3nc3n4CCCCC3)CC2C)c1` (stereo not given): the Potency is 5.85 µM (active).

`CCOc1cc(CNc2ccc(O)cc2)ccc1OCc1ccc(Cl)cc1`: the activity change, negative = inhibition was -100%.

With `CC1C(=O)N2CCCc3cc(S(=O)(=O)Nc4ccc(Br)cc4F)cc1c32` (stereo not given), the Potency is 14.7 µM (active).

Consider `CCN1CCN(C(=O)Cn2ncc3c4ccccc4n(Cc4c(C)cc(C)cc4C)c3c2=O)CC1`, for which the activity change, negative = inhibition is -100%.

In the case of `CC1=Nc2cc(C(=O)NC3CCCCC3)ccc2Sc2ccc(Cl)cc21`, the activity change, negative = inhibition was -100%.

With `Cc1nn(C(C)C(=O)NC2CCC(C)CC2)c(=O)c2c1sc1ccccc12` (stereo not given), the activity change, negative = inhibition is -100%.

Consider `CCOC(=O)N1CCN(Cc2nc3cc(NC(=O)c4ccccc4OC)ccc3n2C(C)C)CC1`, for which the activity change, negative = inhibition was -100%.

Turning to `O=c1oc2ccccc2cc1-c1cn2cc(Cc3ccccc3F)sc2n1`, the activity change, negative = inhibition is -100%.

Consider `CCOC(=O)c1[nH]c2ccccc2c1NC(=O)c1ccccc1OCC`, for which the activity change, negative = inhibition is -100%.

`CN(C)c1ccc(Nc2nc3ccccc3n3nnnc23)cc1`: the activity change, negative = inhibition is -0.0295%.

On to `COc1cc(OC)c(NC(=O)Nc2ccc3c(c2)N(C)C(=O)c2ccccc2S3)cc1Cl`, for which the Potency was 13.1 µM (active).

Regarding `Cn1nc(-c2ccc(OCC(=O)Nc3ccc(Cl)cc3)cc2)c2ccccc2c1=O`, the activity change, negative = inhibition is -100%.

`Cc1ccc(-c2nc3sccn3c2Nc2ccc(C)c(C)c2)cc1`: the activity change, negative = inhibition is -100%.

Regarding `Cc1ccc(NC(=O)Cn2cc(C(=O)C3CCCCC3)c3ccccc32)cc1`, the activity change, negative = inhibition is -100%.

`COc1ccc(CCNC(=O)c2ccc3c(c2)N(Cc2ccccc2)CCS3)cc1OC`: the activity change, negative = inhibition was -100%.

Consider `COc1cc(OC)cc(C(=O)NCc2ccc3c(c2)CCN3C(=O)c2ccccc2)c1`, for which the activity change, negative = inhibition was -100%.

With `CC(C)(C)c1ccc(S(=O)(=O)N2CCC(c3ccncc3)CC2)cc1`, the activity change, negative = inhibition is -29.8%.

Take `Cc1nn(C(C)C(=O)NC2CCCCC2)c(=O)c2c1sc1ccccc12` (stereo not given): the activity change, negative = inhibition is -100%.
